Source: the supplement of paper PMC11732987, “Enantioselective OTUD7B fragment discovery through chemoproteomics screening and high-throughput optimisation” (Communications Chemistry, 2025)

Key:
Assay in all cases: log2 ratio of Biotin-Ahx-Ub-VS probe labelling (fragment/DMSO); higher = less target engagement (more negative = stronger competition), active = hit call of the paper (q ≤ 0.05, log2 ratio ≤ -1)
Settings in all cases: compound concentration: 200 uM; treatment time: 3 h
[1] = target: T1, OTUD6B (UniProt Q8N6M0)
T1 sequence (whole entry): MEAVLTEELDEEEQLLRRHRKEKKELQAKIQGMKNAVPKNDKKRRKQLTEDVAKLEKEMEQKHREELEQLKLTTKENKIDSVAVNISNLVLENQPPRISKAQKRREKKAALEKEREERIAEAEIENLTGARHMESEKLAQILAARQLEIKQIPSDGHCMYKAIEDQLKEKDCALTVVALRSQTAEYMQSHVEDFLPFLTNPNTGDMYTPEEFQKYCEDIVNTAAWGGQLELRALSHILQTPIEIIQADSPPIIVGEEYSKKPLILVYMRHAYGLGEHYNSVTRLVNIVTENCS
How it was run: (§1)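 Each value is an average log2 ratio of fragment to vehicle, tested by unpaired t-test. The underlying Spectronaut label-free quantities were global-median-normalised, and only proteins with ≥2 unique peptides were included. Triplicate HEK293T lysate samples (495 µg) were exposed to fragment at 200 µM or vehicle for 3 h, then to Biotin-Ahx-Ub-VS at 0.5 µM final for 1 h, before NeutrAvidin enrichment of labelled DUBs, LysC and trypsin digestion, and diaPASEF LC-MS/MS.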

[2] = target: T2, OTUD7B (UniProt Q6GQQ9)
T2 sequence (whole entry): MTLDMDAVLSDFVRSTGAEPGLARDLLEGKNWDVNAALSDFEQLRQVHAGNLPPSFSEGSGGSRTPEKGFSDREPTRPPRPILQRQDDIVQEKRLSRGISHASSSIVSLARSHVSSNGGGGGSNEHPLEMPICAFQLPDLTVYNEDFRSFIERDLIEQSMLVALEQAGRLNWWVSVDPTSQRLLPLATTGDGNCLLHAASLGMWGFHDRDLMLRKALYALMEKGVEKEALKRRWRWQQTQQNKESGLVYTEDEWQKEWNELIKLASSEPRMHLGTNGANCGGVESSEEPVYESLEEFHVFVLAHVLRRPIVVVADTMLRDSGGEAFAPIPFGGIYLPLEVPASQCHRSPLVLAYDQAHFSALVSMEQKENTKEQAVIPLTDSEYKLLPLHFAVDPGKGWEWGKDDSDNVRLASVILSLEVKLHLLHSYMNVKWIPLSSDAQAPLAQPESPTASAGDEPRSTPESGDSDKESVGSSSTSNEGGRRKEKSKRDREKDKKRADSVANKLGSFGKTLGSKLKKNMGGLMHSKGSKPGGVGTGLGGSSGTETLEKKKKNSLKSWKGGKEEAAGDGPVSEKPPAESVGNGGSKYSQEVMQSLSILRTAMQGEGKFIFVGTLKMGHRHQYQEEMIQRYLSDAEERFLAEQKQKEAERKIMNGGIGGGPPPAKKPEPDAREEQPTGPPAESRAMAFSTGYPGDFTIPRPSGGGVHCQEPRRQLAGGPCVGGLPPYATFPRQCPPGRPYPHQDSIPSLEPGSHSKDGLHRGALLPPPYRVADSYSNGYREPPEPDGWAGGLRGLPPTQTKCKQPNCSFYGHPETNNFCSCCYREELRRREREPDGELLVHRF
How it was run: as §1

[3] = target: PRPF8 (UniProt Q6P2Q9)
How it was run: as §1

[4] = target: T3, PSMD7 (UniProt P51665)
T3 sequence (whole entry): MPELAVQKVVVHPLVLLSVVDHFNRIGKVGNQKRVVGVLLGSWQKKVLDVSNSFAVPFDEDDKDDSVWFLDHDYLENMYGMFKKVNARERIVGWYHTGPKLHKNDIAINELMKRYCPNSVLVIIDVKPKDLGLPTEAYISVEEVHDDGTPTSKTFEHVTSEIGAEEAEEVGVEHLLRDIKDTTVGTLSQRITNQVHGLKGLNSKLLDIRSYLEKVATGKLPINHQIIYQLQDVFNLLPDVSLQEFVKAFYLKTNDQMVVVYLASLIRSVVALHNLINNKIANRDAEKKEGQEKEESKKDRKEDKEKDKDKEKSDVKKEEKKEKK
How it was run: as §1

[5] = target: UCHL1 (UniProt P09936)
Sequence of UCHL1 (P09936 whole entry, looked up): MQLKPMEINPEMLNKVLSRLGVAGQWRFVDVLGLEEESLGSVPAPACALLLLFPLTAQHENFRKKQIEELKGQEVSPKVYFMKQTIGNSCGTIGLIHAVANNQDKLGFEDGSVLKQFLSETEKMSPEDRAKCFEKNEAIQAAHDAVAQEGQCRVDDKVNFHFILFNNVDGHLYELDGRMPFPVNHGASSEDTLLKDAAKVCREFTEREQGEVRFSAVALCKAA
How it was run: as §1

[6] = target: T4, UCHL3 (UniProt P15374)
T4 sequence (whole entry): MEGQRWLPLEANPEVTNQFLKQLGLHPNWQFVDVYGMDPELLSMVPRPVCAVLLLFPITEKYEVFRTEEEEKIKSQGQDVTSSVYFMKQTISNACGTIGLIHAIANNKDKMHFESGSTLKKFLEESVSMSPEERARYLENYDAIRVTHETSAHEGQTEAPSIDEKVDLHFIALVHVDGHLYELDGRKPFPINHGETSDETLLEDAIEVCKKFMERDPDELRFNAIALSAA
How it was run: as §1

[7] = target: T5, UCHL5 (UniProt Q9Y5K5)
T5 sequence (whole entry): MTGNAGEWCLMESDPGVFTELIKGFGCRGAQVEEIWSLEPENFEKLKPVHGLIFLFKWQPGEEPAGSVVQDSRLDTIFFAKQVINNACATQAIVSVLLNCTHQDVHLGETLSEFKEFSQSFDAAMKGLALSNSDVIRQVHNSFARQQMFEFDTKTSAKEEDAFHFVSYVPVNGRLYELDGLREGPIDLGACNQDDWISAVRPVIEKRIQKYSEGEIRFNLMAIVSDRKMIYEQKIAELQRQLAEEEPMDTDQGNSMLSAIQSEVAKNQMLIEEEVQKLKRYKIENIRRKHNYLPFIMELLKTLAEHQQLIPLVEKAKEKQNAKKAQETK
How it was run: as §1

[8] = target: USP10 (UniProt Q14694)
Sequence of USP10 (Q14694 whole entry): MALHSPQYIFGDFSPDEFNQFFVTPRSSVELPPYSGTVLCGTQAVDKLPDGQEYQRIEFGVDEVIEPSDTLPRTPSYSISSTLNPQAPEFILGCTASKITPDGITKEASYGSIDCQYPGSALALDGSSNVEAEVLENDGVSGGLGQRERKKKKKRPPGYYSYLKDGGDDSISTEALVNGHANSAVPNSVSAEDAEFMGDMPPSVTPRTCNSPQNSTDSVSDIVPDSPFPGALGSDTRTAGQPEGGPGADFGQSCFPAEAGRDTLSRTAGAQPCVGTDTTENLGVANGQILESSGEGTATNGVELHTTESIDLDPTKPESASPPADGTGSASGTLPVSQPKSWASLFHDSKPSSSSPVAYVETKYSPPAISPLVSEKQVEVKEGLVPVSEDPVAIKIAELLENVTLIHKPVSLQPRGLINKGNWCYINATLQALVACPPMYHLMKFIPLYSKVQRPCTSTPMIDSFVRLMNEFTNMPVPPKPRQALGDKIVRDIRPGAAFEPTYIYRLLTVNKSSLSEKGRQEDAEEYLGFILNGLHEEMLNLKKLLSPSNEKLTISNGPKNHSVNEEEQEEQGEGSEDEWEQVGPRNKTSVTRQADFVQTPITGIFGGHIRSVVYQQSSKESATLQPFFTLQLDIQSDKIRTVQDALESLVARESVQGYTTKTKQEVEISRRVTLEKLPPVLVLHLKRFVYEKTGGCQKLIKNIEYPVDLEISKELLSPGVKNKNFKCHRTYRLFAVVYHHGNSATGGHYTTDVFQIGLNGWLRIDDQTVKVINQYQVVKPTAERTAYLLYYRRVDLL
How it was run: as §1

[9] = target: T6, USP15 (UniProt Q9Y4E8)
T6 sequence (whole entry): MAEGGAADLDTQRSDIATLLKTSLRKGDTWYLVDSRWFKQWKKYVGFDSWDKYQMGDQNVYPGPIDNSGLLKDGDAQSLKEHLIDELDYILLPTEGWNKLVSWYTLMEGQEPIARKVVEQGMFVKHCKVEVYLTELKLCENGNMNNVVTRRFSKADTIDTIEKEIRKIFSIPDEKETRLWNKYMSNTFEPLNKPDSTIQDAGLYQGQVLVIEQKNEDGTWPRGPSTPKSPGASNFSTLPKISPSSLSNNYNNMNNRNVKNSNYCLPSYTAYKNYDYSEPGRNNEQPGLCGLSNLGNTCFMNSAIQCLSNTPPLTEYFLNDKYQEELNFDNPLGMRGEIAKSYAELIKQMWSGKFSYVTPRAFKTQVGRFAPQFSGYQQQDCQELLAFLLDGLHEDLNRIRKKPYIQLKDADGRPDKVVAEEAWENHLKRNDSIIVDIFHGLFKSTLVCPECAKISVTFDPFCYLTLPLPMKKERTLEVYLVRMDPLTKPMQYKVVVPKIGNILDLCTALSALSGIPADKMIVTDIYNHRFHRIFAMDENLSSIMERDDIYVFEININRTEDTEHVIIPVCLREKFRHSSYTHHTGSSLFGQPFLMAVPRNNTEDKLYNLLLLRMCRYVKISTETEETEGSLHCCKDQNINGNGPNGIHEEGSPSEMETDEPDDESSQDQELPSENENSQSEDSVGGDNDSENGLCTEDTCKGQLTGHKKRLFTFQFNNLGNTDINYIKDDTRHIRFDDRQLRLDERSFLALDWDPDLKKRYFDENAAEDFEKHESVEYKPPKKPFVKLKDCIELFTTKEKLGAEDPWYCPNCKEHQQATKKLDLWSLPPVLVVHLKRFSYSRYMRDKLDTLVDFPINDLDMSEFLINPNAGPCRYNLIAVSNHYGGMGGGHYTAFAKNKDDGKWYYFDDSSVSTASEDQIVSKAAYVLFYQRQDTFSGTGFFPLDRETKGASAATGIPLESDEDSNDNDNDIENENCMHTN
How it was run: as §1

[10] = target: USP16 (UniProt Q9Y5T5)
Sequence of USP16 (Q9Y5T5 whole entry, looked up): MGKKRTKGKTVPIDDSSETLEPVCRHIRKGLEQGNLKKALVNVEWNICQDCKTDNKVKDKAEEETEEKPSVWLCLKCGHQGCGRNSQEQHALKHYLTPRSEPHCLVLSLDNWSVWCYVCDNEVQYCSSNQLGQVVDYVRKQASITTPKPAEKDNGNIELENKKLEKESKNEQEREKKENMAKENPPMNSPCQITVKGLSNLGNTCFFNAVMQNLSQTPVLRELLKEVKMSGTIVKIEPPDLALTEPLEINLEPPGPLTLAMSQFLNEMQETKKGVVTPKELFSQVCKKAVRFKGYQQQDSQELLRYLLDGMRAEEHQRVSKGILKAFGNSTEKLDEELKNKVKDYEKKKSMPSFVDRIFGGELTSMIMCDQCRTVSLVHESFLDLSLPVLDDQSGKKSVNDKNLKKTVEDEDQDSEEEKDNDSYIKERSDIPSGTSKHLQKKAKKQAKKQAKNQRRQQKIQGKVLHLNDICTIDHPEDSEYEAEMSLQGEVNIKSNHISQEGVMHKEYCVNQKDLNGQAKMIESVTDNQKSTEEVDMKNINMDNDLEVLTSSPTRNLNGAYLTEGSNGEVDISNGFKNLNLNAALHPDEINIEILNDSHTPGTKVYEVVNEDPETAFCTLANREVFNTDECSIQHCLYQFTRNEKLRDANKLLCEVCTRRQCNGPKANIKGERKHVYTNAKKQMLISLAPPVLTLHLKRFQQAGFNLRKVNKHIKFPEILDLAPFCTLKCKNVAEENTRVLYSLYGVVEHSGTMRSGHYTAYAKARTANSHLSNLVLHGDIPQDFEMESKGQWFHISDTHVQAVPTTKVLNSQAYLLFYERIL
How it was run: as §1

Measured: log2 ratio of Biotin-Ahx-Ub-VS probe labelling

O=C(CCl)N1CCOC2(CCC2)CC1
active: [5] -1.35
inactive: [1] -0.0124 | [2] -0.961 | [3] -0.071 | [4] -0.283 | [6] 0.146 | [7] -0.0451 | [8] -0.118 | [9] -0.447 | [10] 0.117
